# Results: PMC7862700, “An all-to-all approach to the identification of sequence-specific readers for epigenetic DNA modifications on cytosine”
# Tests used:
# Test in all cases: DAPPL (digital affinity profiling via proximity ligation, sequencing); 10 mM Tris-HCl pH 7.5, 50 mM NaCl, 1 mM DTT, 4% glycerol, room temperature, 30 min; GST-TFs on glutathione beads, 16-mer random dsDNA library, 0.1% formaldehyde crosslink after washing; high values mean tight binding
# [1] = target: T1, FLI1 (Homo sapiens, UniProt Q01543 1-452); details: protein: recombinant; tags: N-terminal GST; dsDNA, one strand shown
# T1 sequence: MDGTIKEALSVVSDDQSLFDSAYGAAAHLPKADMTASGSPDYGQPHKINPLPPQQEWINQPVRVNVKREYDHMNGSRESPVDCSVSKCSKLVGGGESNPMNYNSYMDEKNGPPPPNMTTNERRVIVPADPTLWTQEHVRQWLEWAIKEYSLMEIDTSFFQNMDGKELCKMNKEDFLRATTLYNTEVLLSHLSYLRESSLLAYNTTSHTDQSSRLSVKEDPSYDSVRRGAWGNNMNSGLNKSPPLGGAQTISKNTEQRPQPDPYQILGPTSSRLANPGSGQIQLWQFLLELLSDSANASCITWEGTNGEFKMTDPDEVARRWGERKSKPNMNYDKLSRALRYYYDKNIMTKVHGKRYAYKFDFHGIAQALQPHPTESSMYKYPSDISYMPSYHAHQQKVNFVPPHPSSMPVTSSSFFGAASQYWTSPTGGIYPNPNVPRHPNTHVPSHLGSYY
# Summary of the method: (§1)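 Human transcription factors fused to GST were expressed in yeast, captured on glutathione beads, given DNA barcodes and pooled with a GST-only negative control. Pools were incubated with 200 nmole of a 16-mer random double-stranded DNA library in Tris/NaCl/DTT/glycerol buffer at room temperature for 30 min. They were then washed, crosslinked with 0.1% formaldehyde, proximity-ligated (BsaI/T4 ligase, 1 h, 37 °C), PCR-amplified and sequenced on an Illumina NextSeq500. Binding signal is each 6-mer's read frequency for a factor divided by its frequency for the GST control.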
# [2] = target: T2, ELK1 (Homo sapiens, UniProt P19419 1-428); details: protein: recombinant; tags: N-terminal GST; dsDNA, one strand shown
# T2 sequence: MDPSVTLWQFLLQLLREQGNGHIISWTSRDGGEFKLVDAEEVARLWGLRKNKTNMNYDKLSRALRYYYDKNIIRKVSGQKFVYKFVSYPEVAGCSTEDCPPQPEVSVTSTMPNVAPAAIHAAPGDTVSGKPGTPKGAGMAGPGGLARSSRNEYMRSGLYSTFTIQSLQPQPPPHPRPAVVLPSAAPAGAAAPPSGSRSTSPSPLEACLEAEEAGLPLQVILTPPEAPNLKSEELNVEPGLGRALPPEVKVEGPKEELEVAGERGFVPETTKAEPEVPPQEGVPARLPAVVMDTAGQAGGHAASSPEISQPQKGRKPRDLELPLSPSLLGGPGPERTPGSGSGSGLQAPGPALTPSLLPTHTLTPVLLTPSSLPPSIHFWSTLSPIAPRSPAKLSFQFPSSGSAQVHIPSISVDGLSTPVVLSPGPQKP
# Summary of the method: as §1
# [3] = target: T3, GABPA (Homo sapiens, UniProt Q06546 1-454); details: protein: recombinant; tags: N-terminal GST; dsDNA, one strand shown
# T3 sequence: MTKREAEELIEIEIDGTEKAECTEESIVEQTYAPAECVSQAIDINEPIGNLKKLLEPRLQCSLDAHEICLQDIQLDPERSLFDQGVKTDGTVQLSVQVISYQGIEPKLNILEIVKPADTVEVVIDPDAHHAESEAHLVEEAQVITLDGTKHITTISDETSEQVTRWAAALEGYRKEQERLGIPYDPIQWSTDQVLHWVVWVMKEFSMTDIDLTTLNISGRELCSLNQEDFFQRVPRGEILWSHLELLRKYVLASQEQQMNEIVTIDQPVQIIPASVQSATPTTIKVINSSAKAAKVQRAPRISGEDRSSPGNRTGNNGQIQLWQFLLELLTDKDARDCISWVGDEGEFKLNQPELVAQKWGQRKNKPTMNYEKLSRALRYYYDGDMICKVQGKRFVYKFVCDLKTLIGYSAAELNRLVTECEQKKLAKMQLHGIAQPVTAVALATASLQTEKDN
# Summary of the method: as §1
# [4] = target: T4, ERG (Homo sapiens, UniProt P11308 1-479); details: protein: recombinant; tags: N-terminal GST; dsDNA, one strand shown
# T4 sequence: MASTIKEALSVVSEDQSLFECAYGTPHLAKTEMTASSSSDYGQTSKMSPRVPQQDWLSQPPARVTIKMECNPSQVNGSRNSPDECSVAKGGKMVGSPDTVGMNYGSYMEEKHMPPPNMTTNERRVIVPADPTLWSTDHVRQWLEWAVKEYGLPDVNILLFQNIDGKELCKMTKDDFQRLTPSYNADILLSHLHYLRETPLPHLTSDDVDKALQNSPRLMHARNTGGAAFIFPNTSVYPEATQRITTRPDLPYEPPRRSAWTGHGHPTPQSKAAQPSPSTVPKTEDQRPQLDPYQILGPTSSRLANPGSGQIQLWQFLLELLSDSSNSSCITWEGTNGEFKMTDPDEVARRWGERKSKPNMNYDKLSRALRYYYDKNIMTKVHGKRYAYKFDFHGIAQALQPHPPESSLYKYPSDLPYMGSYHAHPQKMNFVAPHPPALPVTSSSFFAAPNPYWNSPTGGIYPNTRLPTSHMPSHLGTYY
# Summary of the method: as §1
# [5] = target: ELF1 (Homo sapiens, UniProt P32519 1-619); details: protein: recombinant; tags: N-terminal GST; dsDNA, one strand shown
# ELF1, sequence (P32519 whole entry): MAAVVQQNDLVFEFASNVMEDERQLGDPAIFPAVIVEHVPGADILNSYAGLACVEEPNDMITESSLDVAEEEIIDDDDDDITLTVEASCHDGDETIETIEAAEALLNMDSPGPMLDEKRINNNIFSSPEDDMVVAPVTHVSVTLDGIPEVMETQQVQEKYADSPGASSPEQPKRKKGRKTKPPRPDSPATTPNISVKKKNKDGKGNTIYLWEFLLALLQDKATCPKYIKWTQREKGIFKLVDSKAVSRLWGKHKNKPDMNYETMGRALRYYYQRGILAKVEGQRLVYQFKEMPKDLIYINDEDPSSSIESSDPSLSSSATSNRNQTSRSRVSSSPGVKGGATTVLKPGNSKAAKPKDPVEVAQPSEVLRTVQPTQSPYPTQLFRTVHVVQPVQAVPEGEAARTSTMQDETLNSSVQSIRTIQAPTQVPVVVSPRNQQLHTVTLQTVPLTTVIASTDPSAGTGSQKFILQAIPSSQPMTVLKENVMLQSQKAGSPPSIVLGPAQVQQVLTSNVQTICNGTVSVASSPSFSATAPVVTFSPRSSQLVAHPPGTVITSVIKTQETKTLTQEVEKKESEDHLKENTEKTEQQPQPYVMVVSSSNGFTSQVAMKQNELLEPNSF
# Summary of the method: as §1
# [6] = target: T5, EHF (Homo sapiens, UniProt Q9NZC4 1-300); details: protein: recombinant; tags: N-terminal GST; dsDNA, one strand shown
# T5 sequence: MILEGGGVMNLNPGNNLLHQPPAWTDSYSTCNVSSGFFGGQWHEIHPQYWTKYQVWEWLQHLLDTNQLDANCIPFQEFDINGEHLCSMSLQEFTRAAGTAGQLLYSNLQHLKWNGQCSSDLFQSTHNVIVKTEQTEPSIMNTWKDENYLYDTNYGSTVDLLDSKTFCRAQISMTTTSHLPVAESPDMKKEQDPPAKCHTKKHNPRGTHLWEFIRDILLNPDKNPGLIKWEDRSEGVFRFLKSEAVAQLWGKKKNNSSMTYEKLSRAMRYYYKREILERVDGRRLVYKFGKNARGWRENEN
# Summary of the method: as §1
# [7] = target: SPI1 (Homo sapiens, UniProt P17947 1-270); details: protein: recombinant; tags: N-terminal GST; dsDNA, one strand shown
# Summary of the method: as §1
# [8] = target: SPIB (Homo sapiens, UniProt Q01892 1-262); details: protein: recombinant; tags: N-terminal GST; dsDNA, one strand shown
# SPIB, sequence (Q01892 whole entry): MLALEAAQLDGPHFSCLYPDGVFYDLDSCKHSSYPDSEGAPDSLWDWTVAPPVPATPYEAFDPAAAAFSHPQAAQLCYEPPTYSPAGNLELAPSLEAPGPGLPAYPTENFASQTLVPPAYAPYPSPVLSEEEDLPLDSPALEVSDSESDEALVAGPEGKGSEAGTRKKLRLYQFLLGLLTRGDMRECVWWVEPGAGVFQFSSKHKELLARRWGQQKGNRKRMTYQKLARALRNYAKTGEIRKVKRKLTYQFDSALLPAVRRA
# Summary of the method: as §1
# [9] = target: T6, ELK3 (Homo sapiens, UniProt P41970 1-407); details: protein: recombinant; tags: N-terminal GST; dsDNA, one strand shown
# T6 sequence: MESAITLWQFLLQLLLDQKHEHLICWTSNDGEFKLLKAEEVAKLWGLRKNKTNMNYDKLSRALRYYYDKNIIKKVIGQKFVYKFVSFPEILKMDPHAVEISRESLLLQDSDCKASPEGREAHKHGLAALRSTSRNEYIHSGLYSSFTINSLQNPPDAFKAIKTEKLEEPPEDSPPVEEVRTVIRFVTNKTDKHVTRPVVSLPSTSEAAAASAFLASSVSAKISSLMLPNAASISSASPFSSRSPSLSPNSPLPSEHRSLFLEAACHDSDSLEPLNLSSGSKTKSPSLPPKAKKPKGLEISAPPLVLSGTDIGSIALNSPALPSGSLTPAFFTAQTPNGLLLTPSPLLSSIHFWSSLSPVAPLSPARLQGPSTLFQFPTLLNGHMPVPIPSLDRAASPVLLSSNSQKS
# Summary of the method: as §1
# [10] = target: T7, FEV (Homo sapiens, UniProt Q99581 1-238); details: protein: recombinant; tags: N-terminal GST; dsDNA, one strand shown
# T7 sequence: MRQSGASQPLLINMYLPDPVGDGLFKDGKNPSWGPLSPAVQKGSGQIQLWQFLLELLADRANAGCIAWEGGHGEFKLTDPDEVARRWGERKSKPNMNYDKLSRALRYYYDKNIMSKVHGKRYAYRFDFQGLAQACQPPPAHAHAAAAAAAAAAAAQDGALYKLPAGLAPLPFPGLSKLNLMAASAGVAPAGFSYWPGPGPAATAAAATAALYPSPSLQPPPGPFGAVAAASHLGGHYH
# Summary of the method: as §1
# [11] = target: ETV5 (Homo sapiens, UniProt P41161 1-510); details: protein: recombinant; tags: N-terminal GST; dsDNA, one strand shown
# ETV5, sequence (P41161 whole entry): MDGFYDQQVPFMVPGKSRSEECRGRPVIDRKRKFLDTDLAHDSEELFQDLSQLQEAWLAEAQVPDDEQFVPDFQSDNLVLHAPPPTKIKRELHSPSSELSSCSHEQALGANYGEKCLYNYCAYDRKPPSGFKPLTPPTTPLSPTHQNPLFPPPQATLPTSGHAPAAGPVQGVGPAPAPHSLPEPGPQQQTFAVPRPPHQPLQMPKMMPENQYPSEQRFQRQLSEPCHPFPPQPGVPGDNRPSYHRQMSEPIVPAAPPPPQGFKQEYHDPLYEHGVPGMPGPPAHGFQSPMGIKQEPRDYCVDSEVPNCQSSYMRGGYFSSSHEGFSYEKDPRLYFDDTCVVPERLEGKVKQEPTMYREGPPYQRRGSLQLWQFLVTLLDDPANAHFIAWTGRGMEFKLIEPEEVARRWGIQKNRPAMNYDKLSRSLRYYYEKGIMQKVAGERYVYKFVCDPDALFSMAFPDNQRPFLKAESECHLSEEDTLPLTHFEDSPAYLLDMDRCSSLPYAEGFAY
# Summary of the method: as §1
# [12] = target: HSF1 (Homo sapiens, UniProt Q00613 1-529); details: protein: recombinant; tags: N-terminal GST; chain copies: 3; dsDNA, one strand shown
# HSF1, sequence (Q00613 whole entry): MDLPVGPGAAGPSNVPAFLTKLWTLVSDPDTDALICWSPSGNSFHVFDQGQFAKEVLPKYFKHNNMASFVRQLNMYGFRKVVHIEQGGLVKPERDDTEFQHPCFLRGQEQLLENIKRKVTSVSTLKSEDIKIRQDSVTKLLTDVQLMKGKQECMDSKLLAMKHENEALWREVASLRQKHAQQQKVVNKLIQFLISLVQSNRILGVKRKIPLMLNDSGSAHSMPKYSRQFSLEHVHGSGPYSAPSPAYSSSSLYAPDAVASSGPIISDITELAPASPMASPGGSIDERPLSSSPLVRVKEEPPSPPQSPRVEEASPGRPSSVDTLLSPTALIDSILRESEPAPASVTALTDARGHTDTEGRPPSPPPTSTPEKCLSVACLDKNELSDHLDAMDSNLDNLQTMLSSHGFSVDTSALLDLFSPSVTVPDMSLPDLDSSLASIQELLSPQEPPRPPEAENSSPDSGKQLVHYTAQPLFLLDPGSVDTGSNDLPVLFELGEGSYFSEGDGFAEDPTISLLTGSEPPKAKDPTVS
# Summary of the method: as §1
# [13] = target: T8, SPIC (Homo sapiens, UniProt Q8N5J4 1-248); details: protein: recombinant; tags: N-terminal GST; dsDNA, one strand shown
# T8 sequence: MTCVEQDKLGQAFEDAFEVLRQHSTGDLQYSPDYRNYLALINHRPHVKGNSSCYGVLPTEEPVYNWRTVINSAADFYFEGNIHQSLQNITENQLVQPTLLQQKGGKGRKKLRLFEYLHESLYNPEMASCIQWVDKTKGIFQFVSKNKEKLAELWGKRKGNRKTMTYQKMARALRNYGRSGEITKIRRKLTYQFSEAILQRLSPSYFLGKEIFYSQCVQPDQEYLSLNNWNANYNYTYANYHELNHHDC
# Summary of the method: as §1
# [14] = target: ELF4 (Homo sapiens, UniProt Q99607 1-663); details: protein: recombinant; tags: N-terminal GST; dsDNA, one strand shown
# ELF4, sequence (Q99607 whole entry): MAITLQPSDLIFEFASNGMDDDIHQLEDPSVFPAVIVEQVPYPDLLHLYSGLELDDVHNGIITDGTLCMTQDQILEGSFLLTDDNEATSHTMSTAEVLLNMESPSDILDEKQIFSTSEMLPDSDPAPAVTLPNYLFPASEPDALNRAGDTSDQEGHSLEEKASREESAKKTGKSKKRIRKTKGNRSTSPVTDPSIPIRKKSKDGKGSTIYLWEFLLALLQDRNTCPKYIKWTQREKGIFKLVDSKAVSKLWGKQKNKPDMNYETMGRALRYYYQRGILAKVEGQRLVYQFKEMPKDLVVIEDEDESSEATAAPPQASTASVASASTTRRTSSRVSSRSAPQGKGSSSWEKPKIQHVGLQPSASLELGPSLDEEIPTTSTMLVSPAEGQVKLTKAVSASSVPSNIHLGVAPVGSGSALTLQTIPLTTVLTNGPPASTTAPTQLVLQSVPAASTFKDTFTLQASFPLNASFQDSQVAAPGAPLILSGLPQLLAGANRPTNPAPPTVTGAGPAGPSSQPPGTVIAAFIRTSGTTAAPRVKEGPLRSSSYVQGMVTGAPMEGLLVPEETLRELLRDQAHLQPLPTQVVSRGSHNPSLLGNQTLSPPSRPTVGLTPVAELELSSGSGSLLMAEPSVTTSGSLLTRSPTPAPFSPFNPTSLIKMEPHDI
# Summary of the method: as §1
# [15] = target: T9, ELK4 (Homo sapiens, UniProt P28324-2 1-405); details: protein: recombinant; tags: N-terminal GST; dsDNA, one strand shown
# T9 sequence: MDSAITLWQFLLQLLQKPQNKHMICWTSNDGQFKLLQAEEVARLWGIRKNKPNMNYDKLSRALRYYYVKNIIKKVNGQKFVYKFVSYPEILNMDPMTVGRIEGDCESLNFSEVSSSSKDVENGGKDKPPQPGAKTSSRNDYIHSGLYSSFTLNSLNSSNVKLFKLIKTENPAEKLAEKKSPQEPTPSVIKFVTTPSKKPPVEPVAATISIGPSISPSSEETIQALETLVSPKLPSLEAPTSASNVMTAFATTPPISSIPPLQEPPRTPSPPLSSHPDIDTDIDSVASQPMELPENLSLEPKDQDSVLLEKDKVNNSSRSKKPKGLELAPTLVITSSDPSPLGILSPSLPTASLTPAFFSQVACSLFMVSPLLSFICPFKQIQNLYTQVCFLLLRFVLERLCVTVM
# Summary of the method: as §1
# [16] = target: T10, ETV2 (Homo sapiens, UniProt O00321 1-342); details: protein: recombinant; tags: N-terminal GST; dsDNA, one strand shown
# T10 sequence: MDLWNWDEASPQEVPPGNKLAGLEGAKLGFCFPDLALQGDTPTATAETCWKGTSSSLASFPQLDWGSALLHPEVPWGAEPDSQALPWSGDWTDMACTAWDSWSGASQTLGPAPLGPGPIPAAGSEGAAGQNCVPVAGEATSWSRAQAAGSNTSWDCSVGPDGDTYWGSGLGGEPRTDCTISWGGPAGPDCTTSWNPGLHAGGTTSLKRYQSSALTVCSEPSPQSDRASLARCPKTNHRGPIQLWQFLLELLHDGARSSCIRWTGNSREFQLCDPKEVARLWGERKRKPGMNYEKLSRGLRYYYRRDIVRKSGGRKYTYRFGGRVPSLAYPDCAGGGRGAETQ
# Summary of the method: as §1
# [17] = target: T11, ELF3 (Homo sapiens, UniProt P78545 1-371); details: protein: recombinant; tags: N-terminal GST; dsDNA, one strand shown
# T11 sequence: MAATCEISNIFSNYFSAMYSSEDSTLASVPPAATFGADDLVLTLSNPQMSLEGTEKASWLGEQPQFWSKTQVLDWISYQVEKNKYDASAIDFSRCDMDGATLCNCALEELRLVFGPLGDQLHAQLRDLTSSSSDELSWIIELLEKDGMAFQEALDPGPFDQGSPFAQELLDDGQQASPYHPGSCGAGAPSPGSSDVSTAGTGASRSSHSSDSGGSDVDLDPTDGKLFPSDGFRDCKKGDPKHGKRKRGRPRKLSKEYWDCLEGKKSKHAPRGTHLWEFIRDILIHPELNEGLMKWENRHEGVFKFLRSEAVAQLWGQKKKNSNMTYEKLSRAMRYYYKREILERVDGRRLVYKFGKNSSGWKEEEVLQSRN
# Summary of the method: as §1
# [18] = target: CRX (Homo sapiens, UniProt O43186 1-299); details: protein: recombinant; tags: N-terminal GST; dsDNA, one strand shown
# CRX, sequence (O43186 whole entry): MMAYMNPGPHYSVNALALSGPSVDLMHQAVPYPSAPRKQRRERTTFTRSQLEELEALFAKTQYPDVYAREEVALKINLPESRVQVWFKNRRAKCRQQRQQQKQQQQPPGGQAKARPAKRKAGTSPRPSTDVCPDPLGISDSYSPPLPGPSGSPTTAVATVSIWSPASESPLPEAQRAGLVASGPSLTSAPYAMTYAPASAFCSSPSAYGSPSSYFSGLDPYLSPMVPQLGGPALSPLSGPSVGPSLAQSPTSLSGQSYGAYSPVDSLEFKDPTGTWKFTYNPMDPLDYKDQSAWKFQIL
# Summary of the method: as §1
# [19] = target: ETV1 (Homo sapiens, UniProt P50549 1-477); details: protein: recombinant; tags: N-terminal GST; dsDNA, one strand shown
# ETV1, sequence (P50549 whole entry): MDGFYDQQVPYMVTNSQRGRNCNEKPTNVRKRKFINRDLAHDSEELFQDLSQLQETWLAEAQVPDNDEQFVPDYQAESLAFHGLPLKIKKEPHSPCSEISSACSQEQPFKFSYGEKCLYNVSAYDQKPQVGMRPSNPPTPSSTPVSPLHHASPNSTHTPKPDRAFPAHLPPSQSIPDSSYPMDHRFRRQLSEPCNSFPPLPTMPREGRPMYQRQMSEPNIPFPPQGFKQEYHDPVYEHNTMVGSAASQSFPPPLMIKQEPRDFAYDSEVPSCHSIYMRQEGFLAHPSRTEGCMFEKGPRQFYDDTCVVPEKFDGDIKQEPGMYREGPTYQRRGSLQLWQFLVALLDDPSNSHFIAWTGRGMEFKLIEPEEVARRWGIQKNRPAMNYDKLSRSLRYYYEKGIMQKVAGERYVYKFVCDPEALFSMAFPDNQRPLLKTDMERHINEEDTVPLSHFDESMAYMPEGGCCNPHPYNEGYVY
# Summary of the method: as §1
sequence,measurement,setting,value
CAATTC,binding signal,[1],"1.33 fold enrichment (6-mer frequency, TF over GST control)"
same,binding signal,[2],"1.27 fold enrichment (6-mer frequency, TF over GST control)"
same,binding signal,[3],"1.19 fold enrichment (6-mer frequency, TF over GST control)"
same,binding signal,[4],"1.29 fold enrichment (6-mer frequency, TF over GST control)"
same,binding signal,[5],"1.25 fold enrichment (6-mer frequency, TF over GST control)"
same,binding signal,[6],"1.24 fold enrichment (6-mer frequency, TF over GST control)"
same,binding signal,[7],"1.24 fold enrichment (6-mer frequency, TF over GST control)"
same,binding signal,[8],"1.44 fold enrichment (6-mer frequency, TF over GST control)"
same,binding signal,[9],"1.2 fold enrichment (6-mer frequency, TF over GST control)"
same,binding signal,[10],"1.24 fold enrichment (6-mer frequency, TF over GST control)"
same,binding signal,[11],"1.37 fold enrichment (6-mer frequency, TF over GST control)"
same,binding signal,[12],"1.19 fold enrichment (6-mer frequency, TF over GST control)"
same,binding signal,[13],"1.16 fold enrichment (6-mer frequency, TF over GST control)"
same,binding signal,[14],"1.31 fold enrichment (6-mer frequency, TF over GST control)"
same,binding signal,[15],"1.25 fold enrichment (6-mer frequency, TF over GST control)"
same,binding signal,[16],"1.39 fold enrichment (6-mer frequency, TF over GST control)"
same,binding signal,[17],"1.34 fold enrichment (6-mer frequency, TF over GST control)"
same,binding signal,[18],"1.07 fold enrichment (6-mer frequency, TF over GST control)"
same,binding signal,[19],"1.21 fold enrichment (6-mer frequency, TF over GST control)"
